Bioassay records (PubChem BioAssay)
This is a sample that favours compounds with a hit; in the whole collection about 17% have one here.
TDP1 cell noCPT: qHTS for Inhibitors of human tyrosyl-DNA phosphodiesterase 1 (TDP1): qHTS in cells in absence of CPT; DT40 Tdp1-/- hTDP1 cells, no CPT, ATP luminescence, 48 h; Potency, µM (series often up to 46.2 µM), inactives show at the highest dose activity change, negative = growth inhibition, usual class: inhibitors; 420,000 tested, 15% active; AID 686978, 2013; note: % is set by controls: 0 for no effect and ±100 for the full control effect; nearly all actives have a fitted effect of over 55% in size
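Chicken DT40 Tdp1-/- cells complemented with human TDP1, screened without camptothecin (DMSO vehicle only), 400 cells/well. Compounds pin-transferred, cells incubated at 37 °C for at least 48 hr. Growth read as ATP-dependent luminescence (CellTiter-Glo, 30 min at RT).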
DT40 TDP1 CPT: DT40-hTDP1 cell growth loss with CPT; chicken DT40 Tdp1-/-;hTDP1 cells + 20 nM CPT, ATP luminescence, 48 h; Potency, µM (highest dose often 46.2 µM), for the others: at the top dose activity change, negative = growth inhibition, usual class: inhibitors; 420,000 tested, 12% active; AID 686979; note: % is set by controls: 0 for no effect and ±100 for the full control effect; nearly all actives have a fitted effect of over 55% in size
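Chicken DT40 Tdp1-/- cells stably complemented with human TDP1 were seeded at 400 cells/well in medium containing 20 nM camptothecin, exposed to pin-transferred compounds, and grown at 37 °C for at least 48 hr. Viability was read as ATP luminescence.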
TGFb inhibitor: inhibitors of TGF-b signaling; 410,000 tested, 1.2% active; HepG2 CAGA-GFP TGF-b/SMAD3 reporter, GFP fluorescence, 18 h; TGF-beta stimulated, 500 pg/mL final; Potency, µM (doses to about 46.1 µM), inactives show at the top dose activity, negative = inhibition, usual class: inhibitors; note: % is set by controls: 0 for no effect and ±100 for the full control effect; nearly all actives have a fitted effect of over 65% in size
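Inhibition was scored as loss of TGF-beta-induced (500 pg/mL final, 18 hours, 37 degrees C) GFP in HEPG2 cells carrying a CAGA-GFP reporter, in DMEM with 1% FBS. Well GFP was summed per cell; Activity was normalised to unstimulated and stimulated DMSO wells, then concentration-response fitting.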
ATXN2 expr inh: reduces ATXN2 reporter expression in HEK-293 cells; HEK-293 ATXN2-luciferase reporter, luminescence, 24 h; Potency, µM (highest dose often 57 µM), without a hit: at the top dose activity change, negative = inhibition, actives largely listed as inhibitors; 360,000 tested, 0.72% active; note: % is set by controls: 0 for no effect and ±100 for the full control effect; nearly all actives have a fitted effect of over 55% in size
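qHTS (up to 57 uM final) was run with 24 h compound exposure of reporter cells at 37 °C. Each well was multiplexed: SteadyGlo luminescence measured ATXN2-luciferase expression after a fluorogenic Gly-Phe-AFC viability readout (25 uM final).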
HepG2 viability: counter-screen for TGF-b inhibitors: cytotoxicity in HepG2 cells; HepG2 CAGA-GFP viability, ATP luminescence, 18 h; Potency, µM (titrated, usually from 46.1 µM), without a hit: at the top dose activity change, negative = cytotoxicity, hits mostly cytotoxic; 410,000 tested, 0.76% active; AID 588856
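HepG2 CAGA-GFP cells (1000/well, DMEM with 1% FBS) received compound, then TGF-beta at 500 pg/mL final, and were incubated 18 hours at 37 degrees C. Viability was read by CellTiter-Glo luminescence. Media-only wells were set as complete cell-killing and DMSO as no toxicity.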
S2 tox: viability counter-screen for ATXN expression inhibitors; S2 cells (HEK-293 line with an ATXN2-luciferase reporter) viability, CellTiter-Fluor protease fluorescence, 24 h; Potency, µM (top dose mostly 56.7 µM), actives largely listed as cytotoxic; 400,000 tested, 0.49% active; AID 651635; note: nearly all actives have a fitted effect of over 40% in size
* = called active by the depositor; i = inactive; ? = inconclusive; . = no result given; ! = not confirmed by another sample. Calls come from the whole dose curve; as a rule, active = well fitted curve in the direction sought with a large enough effect; inconclusive = small, poorly fitted or top-dose-only effect, or another doubt; inactive = no such curve, though single readings can be large; an effect the other way counts as inactive or inconclusive. Potency is the fitted concentration of half-maximal effect.

SMILES | TDP1 cell noCPT | DT40 TDP1 CPT | TGFb inhibitor | ATXN2 expr inh | HepG2 viability | S2 tox
Cc1ccc(C(=O)C(C)OC(=O)C2CCN(c3ccc(C(F)(F)F)cn3)CC2)cc1 (stereo not given) | ? | ? | -4% | -8% | -8% | i
COc1ccccc1N1CCN(c2nc(CNC(=O)c3sc(C)nc3C)nc3ccccc23)CC1 | 5.2µM* | 6.5µM* | . | . | . | ?
COC1=CC(=O)OC(c2ccccc2C(F)(F)F)C1 (stereo not given) | -12% | -3% | . | . | . | .
CC1CCCC(NC(=O)CN(C)CC(=O)Nc2cccc(F)c2)C1C (stereo not given) | -32% | -19% | ? | ? | -31% | i
Cc1ncoc1C(=O)N1CCCC(C(=O)c2ccc(-c3ccccc3)cc2)C1 (stereo not given) | 23µM* | 18µM* | -11% | . | -17% | i
CC(C)n1c(NCc2nc3ccccc3n2C)nc2ccccc21 | -12% | -8% | -5% | 14% | -22% | i
COc1ccc(OC)c(S(=O)(=O)N2CCC(C(=O)N(C)Cc3ccccc3)CC2)c1 | ? | ? | -26% | -4% | -15% | i
COc1cccc(C(=O)O/N=C(\C)c2cnccn2)c1 | 11% | -13% | 15% | 1% | -2% | i
CCn1c(=O)c(C(=O)CN(C)Cc2cccc(OC)c2OC)c(N)n(Cc2ccccc2)c1=O | 15µM* | ? | 14% | -13% | 2% | i
C=CCN(C(=O)CSc1nc2ccsc2c(=O)n1Cc1ccccn1)c1ccccc1 | ? | -23% | 10% | 28% | 3% | .
CC(C)(C)CC(C)(C)c1ccc(O)c(Cc2ccc(Cl)cc2Cl)c1 | ? | ? | ? | 22µM*! | -41% | 28µM*
COc1cc(/C=N/NC(=O)c2nnn(-c3nonc3N)c2C(C)C)ccc1OCc1ccccc1 | 21µM* | ? | ? | . | -26% | ?
CSc1ccc(C(=O)/C=C/c2ccc(N)cc2)cc1 | ? | -36% | ? | 112% | -31% | i
Clc1nc(NCc2ccco2)c2ccccc2n1 | 7.1µM* | ? | 1% | . | -14% | .
CCOc1cccc2sc(N(Cc3cccnc3)C(=O)c3ccc(C#N)cc3)nc12 | 23µM* | 18µM* | ? | . | -33% | .
Cc1cc(C)c2nc(N(CCN(C)C)C(=O)c3ccc4ccccc4c3)sc2c1 | 13µM* | 16µM* | ? | -24% | -46% | i
CCC(=O)Nc1cc(=O)[nH]c2nc(-c3ccc(Cl)cc3)nn12 | 18µM* | ? | 2% | -4% | -1% | i
O=C(c1ccco1)N1CCN(c2ncnc3scc(-c4cccs4)c23)CC1 | 13µM* | 18µM* | -18% | ? | -38% | i
Cc1ccc(OC(C)C(=O)OCC(=O)Nc2sccc2C(N)=O)cc1 (stereo not given) | -9% | -24% | -17% | 2% | -21% | i
COc1ccc(Nc2oc(/C=C/c3cc(OC)c(OC)c(OC)c3)nc2C#N)cc1 | ? | ? | 3% | . | -23% | .
COCCCNC(=S)N1CCCN(c2nc3cc(C)ccc3cc2C#N)CC1 | ? | ? | ? | . | -9% | i
Cc1nnc(NC(=O)c2ccc(S(=O)(=O)N(C)c3ccccc3)cc2)s1 | -24% | -22% | ? | -11% | -9% | i
Cc1cccc(OCC(=O)Nc2ccc3oc(=O)ccc3c2)c1C | -18% | -3% | -31% | -12% | -11% | ?
COc1ccc(CC(N)c2csc(NC(=O)NCCc3ccc(OC)c(OC)c3)n2)cc1 (stereo not given) | ? | 18µM* | 3% | -15% | -28% | ?
CC(=O)N1CCN(c2ccc(NC(=O)c3ccc4c(c3)OCCO4)cc2)CC1 | -18% | -21% | 5% | 8% | -16% | i
SMILES | TDP1 cell noCPT | DT40 TDP1 CPT | TGFb inhibitor | ATXN2 expr inh | HepG2 viability | S2 tox
CC1=C(C(=O)OCc2ccccc2)C(c2cccnc2)n2nnnc2N1 (stereo not given) | 16µM* | ? | -2% | 8% | -18% | i
CCN(CC)S(=O)(=O)c1ccc(S(=O)(=O)N2CCC(C(=O)NC3CCN(Cc4ccccc4)CC3)CC2)cc1 | -6% | 1% | 0% | -19% | 3% | i
COc1ccc(CCC(=O)Nc2c(-c3ccc(N(C)C)cc3)[nH][nH]c2=O)cc1 | -84% | ? | ? | 20µM* | -89% | ?
COc1cc(=O)n2c(c1C(=O)N(C)Cc1nccs1)CCN(Cc1cc3ccccc3s1)CC2 | ? | -107% | . | . | . | i
Cc1cccc(OCc2ccc(-c3nc(C#N)c(NCCN(C)C)o3)o2)c1 | ? | ? | . | . | -43% | .
c1ccc2c(c1)CCN(c1ncnc3c1[nH]c1ccccc13)C2 | 4.6µM* | 4.6µM* | ? | ? | -61% | ?
COCCCNC(=O)c1ccc2c(c1)NC(=O)C(C(C)C)N2 (stereo not given) | 2% | -2% | -26% | 6% | 8% | i
CCCCNc1c(-c2ccc(-c3ccc(C(C)=O)cc3)c(OC)c2)nc2cc(C)ccn12 | 10µM* | 18µM* | ? | ? | -26% | i
Cc1ccc(-c2nc3ccccc3o2)cc1NC(=O)C(C)Oc1ccccc1 (stereo not given) | -14% | 1% | -2% | . | -11% | .
Cc1ccc(NC(=O)CSc2nnc(-c3ccoc3C)n2CCCN(C)C)cc1Cl | -11% | -6% | 12% | -10% | -5% | i
CCOc1ccc(S(=O)(=O)NCC(c2ccco2)S(=O)(=O)c2ccc(C)cc2)cc1 (stereo not given) | ? | ? | ? | . | 2% | .
CN(c1ncnc2onc(-c3cccc(Cl)c3)c12)C1CCCCC1 | 23µM* | ? | ? | -12% | -27% | i
Cc1cc(C(=O)N/N=C/c2cc(N=Nc3ccccc3)ccc2O)n[nH]1 | 6.5µM* | 5.8µM* | ? | ? | 8% | i
O=C(CCC(=O)N1CCOCC1)Nc1nnc(C2CCCCC2)s1 | -8% | -20% | 8% | 3% | -12% | i
Cc1cc(C)c(NC(=O)c2cc(CN3CCOCC3)on2)c(C)c1 | 0% | -2% | 10% | 2% | -8% | i
